Assay outcomes as filed in PubChem.
A selection: hits, their analogues and other compounds. The true share with any hit is near 10%.
HP1b chromo inh – HTS for Inhibitors of HP1-beta Chromodomain Interactions with Methylated Histone Tails | Chromobox protein homolog 1 (Homo sapiens), P83916 | AlphaScreen HP1-beta / biotin-H3K9me3 peptide binding | Potency, µM (highest dose often 114 µM), for the others: at the top dose activity change, negative = inhibition, most hits filed as inhibitors | hit rate 0.56% among 390,000; note: nearly all actives have a fitted effect of over 70% in size
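HP1-beta protein (50 nM final) preincubated 30 min at room temperature with biotinylated H3(1-18)K9me3 peptide (50 nM) in PBS pH 7.4, 0.01% Tween-20, then compound added for 30 min. AlphaScreen streptavidin donor/nickel chelate acceptor beads (10 ug/mL final), 30 min dark, luminescence read.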
G9a block – qHTS Assay for Inhibitors of Histone Lysine Methyltransferase G9a. Potency, µM (highest dose often 102 µM), for the others: at the highest dose activity, negative = inhibition, usual class: inhibitors. hit rate 8.8% among 350,000. G9a H3K9 monomethylation, AlphaScreen, 2 h. Histone-lysine N-methyltransferase EHMT2 (Homo sapiens), Q96KQ7; note: % is set by controls: 0 for no effect and ±100 for the full control effect; nearly all actives have a fitted effect of over 75% in size
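AlphaScreen detection with an anti-monomethyl H3K9 antibody quantified product after a 2 h room-temperature reaction containing 500 nM biotinylated H3K9 peptide, 20 µM SAM and 20 nM enzyme, which had been preincubated 15 min with compound.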
JMJD2A Tudor – qHTS Assay for Inhibitors of JMJD2A-Tudor Domain; AlphaScreen JMJD2A-Tudor / H3K4me3 peptide binding; hit rate 4.4% among 390,000; Potency, µM (doses to about 114 µM), without a hit: at the highest dose activity change, negative = inhibition, usual class: inhibitors; Lysine-specific demethylase 4A (Homo sapiens), O75164; note: % is set by controls: 0 for no effect and ±100 for the full control effect; nearly all actives have a fitted effect of over 50% in size
GLS inhibitor – qHTS for Inhibitors of Glutaminase (GLS) | GLS enzymatic activity, qHTS titration | hit rate 0.21% among 410,000 | Glutaminase kidney isoform, mitochondrial (Homo sapiens), O94925 | Potency, µM (doses to about 45.5 µM), without a hit: at the top dose activity change, negative = inhibition, usual class: inhibitors; note: % is set by controls: 0 for no effect and ±100 for the full control effect
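Enzyme dispensed in phosphate buffer (45 mM, pH 8.2, 0.02% Tween-20), compounds pinned in, then 1 mM L-glutamine solution and the glutamate oxidase–HRP–Amplex Red mix added; fluorescence read immediately and again after 30 min at room temperature.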
BAZ2B block – qHTS Assay for Inhibitors of BAZ2B; AlphaScreen BAZ2B-H3K14Ac peptide displacement; hit rate 4.4% among 360,000; AID 504333, 2011; Potency, µM (titrated, usually from 114 µM), inactives show at the top dose activity change, negative = inhibition, usual class: inhibitors; note: % is set by controls: 0 for no effect and ±100 for the full control effect; nearly all actives have a fitted effect of over 60% in size
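BAZ2B 50 nM plus b-H3(5-23)K14Ac 50 nM, PBS pH 7.4/0.01% Tween-20, 30 min RT; compound added (max 110 uM), 30 min RT; streptavidin donor/Ni-chelate acceptor beads 10 ug/mL final, 20 min dark; AlphaScreen read.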
An asterisk follows results filed as active; ? = inconclusive; / = not tested or not shown; [ ] = remark or other dose. Calls come from the whole dose curve; as a rule, active = well fitted curve in the direction sought with a large enough effect; inconclusive = small, poorly fitted or top-dose-only effect, or another doubt; inactive = no such curve, though single readings can be large; an effect the other way counts as inactive or inconclusive. Potency is the fitted concentration of half-maximal effect.

SMILES | HP1b chromo inh | G9a block | JMJD2A Tudor | GLS inhibitor | BAZ2B block
Cc1c(Cl)cccc1N1C(=O)CC(NNC(=O)c2cccnc2)C1=O (centres undefined) | 33% | 23%[59 µM] | -20% | 0% | -3%
Cc1nc2ccccc2n1Cc1ccccc1 | 25% | / | -15% | -5% | 0%
O=C(COc1ccccc1Cl)NNC(=O)c1ccc2c(=O)n3c(nc2c1)CCC3 | 41% | 10%[2.33 µM] | -10% | 11% | 5%
COc1ccc(CN2CCN(Cc3ccc4cc(F)ccc4n3)CC2CCO)c(C)c1C (centres undefined) | 51% | 50µM* | -27% | -6% | -33%
COCCOC(=O)c1c(C)n(S(=O)(=O)c2ccc(C)cc2)c2ccc(NS(=O)(=O)c3ccc(C)cc3)cc12 | 29% | ? | -12% | -9% | -13%
Cc1ccc(Cl)cc1-c1cc(C(=O)NCc2cc(C(F)(F)F)cc(C(F)(F)F)c2)[nH]n1 | / | / | / | -8% | /
Cc1nc2cnc(N3CCN(C)CC3)nc2n(C2CC2)c1=O | / | 8%[0.501 µM] | / | / | /
COc1ccc(C2(OC)Oc3cc(OC)ccc3C(=O)C2(O)OC)cc1 (centres undefined) | 10% | / | -13% | 3% | /
COc1ccc(Nc2nc3ccc(OC)cc3s2)cc1 | -27% | 40µM* | ? | -21% | 56µM*
CN1CCN(C(=S)c2ccc(-c3cccc([N+](=O)[O-])c3)o2)CC1 | -29% | 40µM* | 50µM* | 6% | ?
COc1ccc(OCC(=O)Nc2nc3c(s2)CCCC3)cc1 | -4% | 50µM* | ? | -1% | ?
CN(CC(=O)Nc1ccc(N2CCOCC2)cc1)CC(=O)Nc1ccc([N+](=O)[O-])cc1Br | 16% | -35% | -20% | 8% | -27%
CNC(=S)NNc1nncc2ccccc12 | -14% | 2.5µM* | -22% | ? | -14%
COc1cccc(NC(=O)Cn2cnc3c(nc4n3CCCCC4)c2=O)c1 | 9% | 7%[59 µM] | -13% | 1% | 5%
S=c1[nH]nc(C2CCCCC2)n1/N=C/c1ccc(Cl)cc1 | 13% | 40µM* | -31% | ? | -22%
O=C(O)CC(NC(=O)C12CC3CC(CC(C3)C1)C2)c1ccc2c(c1)OCO2 (centres undefined) | 37% | ? | -2% | 4% | 7%
COc1ccc(N/C(C)=C/C(=S)Nc2ccccc2)cc1 | 5% | -6%[59 µM] | -35% | 13µM* | -38%
O=C(NCC(c1cccnc1)N1CCc2ccccc2C1)C(=O)Nc1ccc(F)cc1F (centres undefined) | -3% | ? | -24% | 3% | ?
CN(C)S(=O)(=O)c1cccc(NC(=S)NNC(=O)c2cc3ccccc3cc2O)c1 | -27%[57 µM] | ? | 40µM* | ? | ?
Cc1ccc(-c2nc3cc(Cl)ccc3o2)cc1NC(=O)COc1ccc(F)cc1 | 26% | 3%[59 µM] | -17% | 11% | -12%
O=C(Nc1cccc(Cl)c1)C1CCN(S(=O)(=O)Cc2ccccc2)CC1 | 5% | -9%[59 µM] | -18% | -4% | 1%
NCCCC[C@@H]1NC(=O)c2cc([N+](=O)[O-])cc(I)c2SC[C@@H](C(N)=O)NC(=O)[C@H](Cc2ccc(O)cc2)NC1=O | -4% | 35µM* | ? | 22% | ?
Cc1[nH]c2ccccc2c1C(=O)CSc1nc2ccccc2[nH]1 | 55% | 48%[12.7 µM] | -19% | 1% | -1%
COC(=O)/C=c1\sc2ncnn2c1=O | ? | 3.2µM* | 20µM* | -12% | 11%
NCCCC[C@@H]1NC(=O)[C@H](CCC(=O)O)NC(=O)c2cc([N+](=O)[O-])cc(I)c2SC[C@@H](C(=O)NCC(N)=O)NC1=O | 24% | 3.2µM* | 22µM* | -5% | ?
Oc1ccc(/C=N/NC(=S)Nc2cccnc2)cc1O | ? | ? | -32% | 5µM* | ?
Cc1ccc(C)c(C(O)c2ncc(-c3ccc(Cl)cc3)[nH]2)c1 (centres undefined) | / | / | / | 7% | /
Clc1cccc(-c2ccc(C3Nc4cccc5cccc(c45)N3)o2)c1 | ? | / | 40µM* | 9% | /
CCOc1cc(C(=O)N2CC(=O)Nc3ccc(C)cc3C2c2ccccc2)cc(OCC)c1OCC (centres undefined) | 49% | 6%[59 µM] | 1% | 8% | 4%
